# A selection: hits, their analogues and other compounds. The true share with any hit is near 1.4%.
# AID504770 – growth inhibitors of E. coli YBA685 in a screen for V. cholerae RctB (chromosome II replication) inhibitors; z-score (test concentration not listed); E. coli YBA685 rctB-dependent plasmid, OD600 growth, 3 h; hits give low values; 130,000 compounds, 0.27% hits; in the data active = z-score below about -2, passing the limit was not always enough
# PV pol inh – poliovirus RNA polymerase inhibition; 150,000 compounds, 0.66% hits; AID 588519; poliovirus polymerase elongation, fluorescence polarization; hits give low values; % elongation, % (compound at 16.7 µg/mL); in the data active = % elongation below about 90%
# Mtb MbtI inh – MbtI salicylate synthase inhibition. P9WFX0. purified MbtI enzyme, fluorescence intensity read-out. inhibition, % (concentration not given with the values). 100,000 compounds, 0.89% hits; in the data active = inhibition mostly above about 56%, no sharp cut-off; inactive = mostly below about 77%
# Mtb MenB inh – inhibitors of Mycobacterium tuberculosis MenB enzyme; P9WNP5; MenB enzyme assay, absorbance read-out; inhibition, % (concentration not given with the values); 100,000 compounds, 0.43% hits; in the data active = inhibition above about 21%, passing the limit was not always enough
# Target sequence (P9WNP5 whole entry, looked up): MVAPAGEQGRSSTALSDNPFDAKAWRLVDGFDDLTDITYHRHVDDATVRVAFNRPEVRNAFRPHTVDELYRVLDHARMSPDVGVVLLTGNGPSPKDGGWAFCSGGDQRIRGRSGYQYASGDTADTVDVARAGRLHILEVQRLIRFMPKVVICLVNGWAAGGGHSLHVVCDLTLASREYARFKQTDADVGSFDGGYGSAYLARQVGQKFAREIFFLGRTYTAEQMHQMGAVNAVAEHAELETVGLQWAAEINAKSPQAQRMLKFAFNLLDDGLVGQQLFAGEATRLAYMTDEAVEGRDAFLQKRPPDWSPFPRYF
# Starred values were filed as active, the others as inactive; i = inactive; x = no result given; + = active, no number; ! = a repeat was not active.
SMILES,AID504770,PV pol inh,Mtb MbtI inh,Mtb MenB inh
O=C(OCc1ccc(Cl)cc1)c1ccc2c(c1)C(=O)N(CCCN1CCOCC1)C2=O,1.4,104,94,3
O=S(=O)(c1cccs1)c1cccs1,-0.65,x,x,x
COc1ccc(OC)c(S(=O)(=O)Nc2cccc(-c3ccc(N4CCCCC4)nn3)c2)c1,x,85*,x,x
CC1=NN(c2cccc(C(=O)O)c2)C(=O)/C1=C/c1ccc(-c2cccc(Cl)c2C)o1,-0.45,90*,38,-17
CCOc1ccc(N2C(=O)/C(=C/c3cccs3)C(=O)N(c3ccccc3)C2=S)cc1,-0.55,106,73*,-22
Cn1c(SCC(=O)NN)nc2ccccc21,0.15,108,1,-11
Cc1sc(Nc2ccccc2)nc1-c1ccccc1,0.5,101,-2,-7
O=C(Cc1nc2ccccc2s1)c1ccccc1,-1.1,72*,-8,x
CCCNC(=O)Nc1ccc(Br)cc1F,-0.65,103,-17,-5
COc1ccc(-c2sccc2C(C)C(=O)O)cc1 (stereo not drawn),0.75,105,6,27*
S=c1sc2ccccc2n1CN1CCN(c2ccccn2)CC1,-0.35,99,145,-30
CCn1c(=O)c2cc(C(=O)N(Cc3ccccc3)C(C)C)sc2c2ccccc21,-0.05,100,38,-10
O=C(CCN(Cc1ccco1)S(=O)(=O)c1ccc(Cl)cc1)Nc1ccccc1,-0.3,x,x,x
COc1ccccc1N1CCN(C(=O)CN(Cc2ccccc2)S(=O)(=O)c2ccc(F)cc2)CC1,0.2,102,-6,-1
CCC(=O)Nc1nc(-c2ccc(C)cc2C)cs1,2,x,x,x
Cc1ccc(S(=O)(=O)/C=C/C#N)cc1,-4.8*,101,79*,6
CC1=CC(=NC(=O)c2ccco2)C(C)=CC1=O,0.4,102,100*,-16
CCNc1ncnc2c1nnn2C,x,103,x,x
Nc1cc(-c2ccccc2)c2ccccc2n1,-2.2*,102,x,-15
O=C(Cn1nnc(-c2ccncc2)n1)N(C1CCCCC1)C1CCCCC1,-1,104,0,+
CCCC(=O)NC(=S)c1sc(N2CCCC2)nc1-c1cccs1,0.25,101,5,-25
N#CC(C#N)=NNc1ccc(SC(F)F)cc1,-3.4*,95,18,-259
Fc1ccc(/C=N/c2nnc3nc[nH]n23)cc1,-0.7,88*,x,-4
O=C(Nc1nc(CSc2nc3ccccc3s2)cs1)C1CC1,-0.65,83*,53,-65
Cc1noc(C)c1C(=O)Oc1ccc(Cl)cc1,-0.2,x,x,x
SMILES,AID504770,PV pol inh,Mtb MbtI inh,Mtb MenB inh
CCOC(=O)c1cc(CN)c(C)o1,-0.3,105,-6,-22
O/N=C(\c1ccccc1)c1nonc1/C(=N/O)c1ccccc1,-1.3,x,-8,x
O=C(c1ccccc1)c1ccc(C(=O)O)c(C(=O)O)c1,1.5,103,-1,46*
O=C1c2ccccc2-c2onc3ccc(Oc4c(F)c(F)c(F)c(F)c4F)c1c23,-2.2*,102,-5,3
Fc1cccc2c1CNC(=S)N2,-1.3,100,82*,-18
O=C(Cn1cnc2ccc(Cl)cc2c1=O)c1ccc[nH]1,-0.65,110,-5,-46
COc1ccc(S(=O)(=O)N2CCN(C(C)C(=O)NCc3ccccc3)CC2)cc1 (stereo not drawn),-0.4,x,-7,-26
CCCCCOc1ccc(C(=O)CCN2CCOCC2)cc1,0.05,103,92*,-7
C=Cc1ccc(C=C)cc1,-0.65,64*,72*,23
COC(=O)c1c(-c2cccs2)csc1NC(=O)c1ccc(C)cc1,x,76*,x,x
Cc1cc(C2=NN(C)C(=NCc3ccccc3)SC2)c(C)n1Cc1ccco1,0.75,x,12,-13
O=C1NNC(=S)C1C1CC1 (stereo not drawn),-0.15,99,83*,17
Cc1sc2nc(CSC(C)C(=O)Nc3nnc(C4CC4)s3)[nH]c(=O)c2c1C (stereo not drawn),-0.25,x,-7,-2
CCOC(=O)NC(=O)Cn1nnc(-c2cccc(C(F)(F)F)c2)n1,0.1,106,-3,-2
CCOC(=O)c1cccc2ncccc12,0.75,99,96*,-61
O=c1[nH]c(Nc2ccccc2)cc2ccccc12,-0.7,76*,65,-17
COc1ccc2c(c1)-c1nc(/N=C/c3ccc(C)o3)sc1CC2,-0.4,97,82*,-49
COc1cccc(C(=O)N2CCN(Cc3cccc(C)c3)CC2)c1OC,0,103,1,-119
COC(=O)CSc1nc2ccccc2n1-c1ccc(C)cc1,-0.4,106,-6,x
CC(C)(C)c1[nH]oc(=O)c1N=O,-7.3*,x,14,x
O=C(CSc1cccc[n+]1[O-])c1ccccc1F,1.1,98,22,-46
C=C(C)CN(CC)c1nc(N)c2c(N)nc3c(c2c1C#N)CC(=O)N3C12CC3CC(CC(C3)C1)C2,1,102,-18,-2
CCOC(=O)c1c(NC(=O)c2ccccc2C)sc2c1CCCC2,x,84*,x,x
O=C1C=CC(=O)c2c(O)cccc21,0.85,87*!,-21,7
CCOc1cc(S(=O)(=O)n2cccn2)ccc1F,2,102,6,21
SMILES,AID504770,PV pol inh,Mtb MbtI inh,Mtb MenB inh
CC(C)Cn1c(Sc2ncnc3sccc23)nc2ccccc2c1=O,-0.7,106,-4,-24
CC(C)NC(=O)c1ccc(-c2ccc(F)cc2)o1,1.4,101,90,30*
CC(C)Cn1cc(NC(=O)NCc2ccccc2Cl)c2ccccc2c1=O,x,41*,x,x
CC1(C)N([O-])c2ccccc2[N+]1=O,-4*,96,25,-41
Cc1ccc(OC(=O)C23CC4CC(CC(C4)C2)C3)cn1,0.95,101,15,42*
CCOC(=O)c1cnc2ccccc2c1NCCc1ccccc1,-0.8,100,40,-1
Cc1nn(-c2ccccc2Cl)c2nc(-c3ccco3)cc(C(=O)NN)c12,0.65,88*,103,2
CCC(NC(=O)c1ccccc1)c1ccccc1 (stereo not drawn),0.2,103,-4,3
CC12CC(C)(C)C(C#N)(C(N)=C1C#N)C(=C(C#N)C#N)N2 (stereo not drawn),0.7,83*,5,-15
NC(=S)Cc1nc2n(n1)Cc1ccccc1-2,1.8,83*,77*,-16
O=C(N/N=C1/C(=O)c2cccc3cccc1c23)c1ccncc1,0.3,89*,3,-32
O=c1c2ccccc2n2c(-c3ccc(F)c(F)c3)nnc2n1CCc1ccccc1,x,105,x,x
S=c1[nH]nc(NCCc2ccc(Cl)cc2)s1,-0.15,x,x,x
COC(=O)c1c(-c2cccs2)csc1NC(=O)COc1ccc(C(C)(C)C)cc1,x,80*,x,x
Cc1ccc2oc(=O)n(CC(=O)C(C)(C)C)c2c1,-2.1*,x,x,x
Cc1c(N=c2c(=O)c3ccccc3c2=O)c(=O)n(-c2ccccc2)n1C,1.8,63*,9,-44
OC(CNCc1ccccn1)COc1ccc(OCC(O)CNCc2ccccn2)cc1 (stereo not drawn),-0.4,99,-1,27
CCN(CC)C(=O)Nc1cccc(Cl)c1,0.4,101,0,33*

# Bioassay records: PubChem BioAssay, ICCB-Longwood Screening Facility, Harvard Medical School
